This note sets out measurements from the antibiotic and cytotoxicity screens of Wong et al. (2023).

About 1,500 (3.8%) of roughly 39,000 compounds were called active. The sample holds actives, similar compounds and a random draw of the others, so the mix is not that of the screen.

This experiment relates to HSkMC (human skeletal muscle cells). Description: cytotoxicity call (relative viability < 0.9). Particulars: 10 µM.
For `C[C@@H]1CN([C@H](C)CO)C(=O)c2cc(NS(=O)(=O)c3ccc(Cl)cc3)ccc2O[C@H]1CN(C)Cc1ccc(C(=O)Nc2ccccc2N)cc1`, the cytotoxicity call is “inactive”.

Take `C=C1C=[N+]([O-])N(c2ccc(C(=O)O)cc2)N1`: the cytotoxicity call is “inactive”.

With `C[C@H]1CN([C@@H](C)CO)C(=O)c2cccc(NC(=O)Nc3ccc(C(F)(F)F)cc3)c2O[C@H]1CN(C)C(=O)NC1CCCCC1`, the cytotoxicity call was “inactive”.

Take `Nc1ccc(Nc2ccccc2)cc1`: the cytotoxicity call was “inactive”.

`C[C@@H]1CN([C@H](C)CO)C(=O)Cc2cc(NC(=O)Cn3cnnn3)ccc2O[C@@H]1CN(C)C(=O)Nc1ccc(C(F)(F)F)cc1`: the cytotoxicity call is “inactive”.

For `COc1ccc(S(=O)(=O)Nc2ccc3c(c2)C(=O)N([C@H](C)CO)C[C@H](C)[C@H](CN(C)Cc2ccc(Cl)c(Cl)c2)OCCCC[C@@H](C)O3)cc1`, the cytotoxicity call is “inactive”.

With `CCCNC(=O)N1C[C@H](O)COC[C@@H]2O[C@@H](CC(=O)NCc3ccncn3)CC[C@H]21`, the cytotoxicity call is “inactive”.

Take `CC1=C(/C=C/C(C)=C/C=C/C(C)=C\C(=O)O)C(C)(C)CCC1`: the cytotoxicity call was “inactive”.

As to `COc1ccc(CN(C)C[C@@H]2Oc3c(NC(=O)Nc4ccc(C(F)(F)F)cc4)cccc3C(=O)N([C@H](C)CO)C[C@H]2C)cc1`, the cytotoxicity call is “active”.

As to `C=C(O)C(=O)O`, the cytotoxicity call is “inactive”.

Regarding `C[C@@H]1CN([C@@H](C)CO)C(=O)c2ccccc2-c2ccccc2CO[C@@H]1CN(C)Cc1ccccc1C(F)(F)F`, the cytotoxicity call was “inactive”.

For the compound `Cc1ccc(S(=O)(=O)N2C[C@H](O)COC[C@H]3O[C@@H](CC(=O)N[C@@H]4CCN(Cc5ccccc5)C4)CC[C@@H]32)cc1`, the cytotoxicity call was “inactive”.

On to `COc1ccc(S(=O)(=O)N(C)C[C@@H]2Oc3c(NS(=O)(=O)c4ccc(C)cc4)cccc3C(=O)N([C@@H](C)CO)C[C@@H]2C)cc1`, for which the cytotoxicity call was “inactive”.

`C[C@H](CO)N1C[C@H](C)[C@H](CN(C)Cc2ccncc2)OCCCC[C@H](C)Oc2ccc(NC(=O)Cc3ccccc3)cc2C1=O`: the cytotoxicity call was “inactive”.

On to `O=C(c1ccc(Cl)cc1)n1c2ccccc2c2ccccc21`, for which the cytotoxicity call is “inactive”.

Turning to `C[C@@H]1CCCCO[C@H](CN(C)C(=O)Nc2ccc3c(c2)OCO3)[C@@H](C)CN([C@@H](C)CO)C(=O)c2cc(NS(=O)(=O)c3cccs3)ccc2O1`, the cytotoxicity call is “inactive”.

Turning to `CN(C)N(C)C(=O)[C@@]1(Cc2ccccc2)CCCN(C(=O)[C@@H](Cc2c[nH]c3ccccc23)NC(=O)C(C)(C)N)C1`, the cytotoxicity call is “inactive”.

With `Cc1ccc(S(=O)(=O)Nc2ccc3c(c2)C(=O)N([C@H](C)CO)C[C@H](C)[C@H](CN(C)C(=O)Nc2ccc(F)cc2)OCCCC[C@H](C)O3)cc1`, the cytotoxicity call was “inactive”.

`C[C@@H]1CN([C@@H](C)CO)C(=O)c2cc(NC(=O)Nc3ccc(F)cc3)ccc2O[C@@H](C)CCCCO[C@H]1CN(C)C(=O)Cc1ccccc1`: the cytotoxicity call is “inactive”.

For `C[C@@H]1CN([C@@H](C)CO)C(=O)c2cc(NC(=O)Nc3ccccc3)ccc2O[C@@H]1CN(C)Cc1ccc(C(F)(F)F)cc1`, the cytotoxicity call is “inactive”.

Turning to `C[C@@H]1CCCCO[C@H](CN(C)C(=O)Nc2ccc3c(c2)OCO3)[C@@H](C)CN([C@@H](C)CO)C(=O)c2cc(NC(=O)CCC(F)(F)F)ccc2O1`, the cytotoxicity call is “inactive”.

In the case of `Oc1ccc([C@@H]2C=CCC2)cc1`, the cytotoxicity call is “inactive”.

As to `O=C([O-])c1ccccc1-c1c2cc(I)c(=O)c(I)c-2oc2c(I)c([O-])c(I)cc12.[Na+].[Na+]`, the cytotoxicity call is “inactive”.

For the compound `COc1ccc(S(=O)(=O)N(C)C[C@H]2Oc3ccc(NS(=O)(=O)c4cccs4)cc3CC(=O)N([C@H](C)CO)C[C@@H]2C)cc1`, the cytotoxicity call was “inactive”.

For `C[C@@H]1CN([C@H](C)CO)C(=O)Cc2cc(NC(=O)Nc3ccc(C(F)(F)F)cc3)ccc2O[C@@H]1CN(C)Cc1ccccc1`, the cytotoxicity call was “active”.

With `C[C@@H]1CCCCO[C@H](CN(C)CC2CCCCC2)[C@H](C)CN([C@@H](C)CO)C(=O)c2cc(NC(=O)Nc3ccc(F)cc3)ccc2O1`, the cytotoxicity call is “inactive”.

On to `Cn1nc(CN2CCCC2=O)c2c1CN(C(=O)CO)C2`, for which the cytotoxicity call is “inactive”.

For the compound `C[C@@H]1CN([C@H](C)CO)C(=O)c2cc(NC(=O)Nc3ccc(C(F)(F)F)cc3)ccc2O[C@@H](C)CCCCO[C@@H]1CN(C)C(=O)c1ccccc1`, the cytotoxicity call was “active”.

For the compound `Cc1cccnc1[C@@H](NC(=O)C1CCN(CCOc2ccc(Cl)cc2Cl)CC1)c1ccc(F)cc1`, the cytotoxicity call is “inactive”.

With `C[C@@H]1CN([C@H](C)CO)C(=O)Cc2cc(NC(=O)Nc3ccc(C(F)(F)F)cc3)ccc2O[C@H]1CN(C)Cc1ccc(C(=O)O)cc1`, the cytotoxicity call is “inactive”.

On to `C[C@@H]1CN([C@H](C)CO)C(=O)c2cc(NS(=O)(=O)c3ccc(Cl)cc3)ccc2O[C@@H](C)CCCCO[C@@H]1CN(C)C(=O)Cc1ccccc1`, for which the cytotoxicity call is “inactive”.

Turning to `C[C@@H]1CN([C@H](C)CO)C(=O)c2cccc(NC(=O)Nc3ccc(C(F)(F)F)cc3)c2O[C@@H]1CN(C)C(=O)NC1CCCCC1`, the cytotoxicity call is “active”.

Take `C[C@H](CO)N1C[C@H](C)[C@H](CN(C)CC2CC2)OCCCC[C@H](C)Oc2ccc(NS(=O)(=O)c3ccc(Cl)cc3)cc2C1=O`: the cytotoxicity call is “inactive”.

On to `C[C@H](CO)N1C[C@H](C)[C@@H](CN(C)Cc2ccc3c(c2)OCO3)Oc2ccc(NC(=O)Nc3ccc(C(F)(F)F)cc3)cc2C1=O`, for which the cytotoxicity call is “active”.

`C[C@@H]1CN([C@H](C)CO)C(=O)c2cccc(NC(=O)Nc3ccc(C(F)(F)F)cc3)c2O[C@H]1CN(C)CC1CCCCC1`: the cytotoxicity call was “active”.

Turning to `C[C@@H]1CN([C@@H](C)CO)C(=O)c2cc(NC(=O)Nc3ccc4c(c3)OCO4)ccc2O[C@@H](C)CCCCO[C@@H]1CN(C)Cc1ccc(C(=O)O)cc1`, the cytotoxicity call is “inactive”.

For the compound `Nc1nc(=O)c2c(CCc3ccc(C(=O)NC(CCC(=O)[O-])C(=O)[O-])cc3)c[nH]c2[nH]1.[Na+].[Na+]` (stereo unspecified), the cytotoxicity call was “inactive”.

As for `C[C@H](CO)N1C[C@H](C)[C@H](CN(C)S(=O)(=O)c2cccs2)OCCCC[C@H](C)Oc2ccc(NC(=O)Nc3cccc4ccccc34)cc2C1=O`, the cytotoxicity call was “active”.

For `C[C@@H]1CN([C@@H](C)CO)S(=O)(=O)c2ccc(C#CC3(O)CCCC3)cc2O[C@@H]1CN(C)C(=O)Nc1cccc(F)c1`, the cytotoxicity call was “inactive”.

As for `COc1ccc(-n2nc(CCC(=O)N(C)O)cc2-c2ccc(Cl)cc2)cc1`, the cytotoxicity call was “inactive”.

`C[C@@H]1CCCCO[C@H](CN(C)CC2CCCCC2)[C@@H](C)CN([C@@H](C)CO)C(=O)c2cc(NS(=O)(=O)c3cccs3)ccc2O1`: the cytotoxicity call was “inactive”.

For the compound `Cc1ccc(S(=O)(=O)Nc2ccc3c(c2)C(=O)N([C@@H](C)CO)C[C@@H](C)[C@@H](CN(C)C(=O)c2ccccc2)OCCCC[C@@H](C)O3)cc1`, the cytotoxicity call was “inactive”.

Regarding `COc1cc2c(N3CCN(C(=O)Nc4ccc(OC(C)C)cc4)CC3)ncnc2cc1OCCCN1CCCCC1`, the cytotoxicity call is “inactive”.

`COc1ccc(CN(C)C[C@@H]2Oc3ccc(NS(=O)(=O)c4cn(C)cn4)cc3C(=O)N([C@@H](C)CO)C[C@H]2C)cc1`: the cytotoxicity call was “inactive”.

As to `O=C(N[C@H](c1ccc(F)cc1)c1ccc2ccccc2n1)C1CCN(Cc2ccc3ccccc3n2)CC1`, the cytotoxicity call is “inactive”.

For the compound `C=CC[C@@H](CC(=O)N(CCO)Cc1ccccc1)C(=O)N[C@H](COC(=O)[C@@H](CC=C)CC(=O)OC(C)(C)C)Cc1c[nH]c2ccccc12`, the cytotoxicity call was “inactive”.

On to `C[C@@H]1CCCCO[C@@H](CN(C)Cc2ccc(Cl)c(Cl)c2)[C@H](C)CN([C@H](C)CO)C(=O)c2cc(NS(=O)(=O)c3ccccc3)ccc2O1`, for which the cytotoxicity call was “active”.

Consider `CC[C@@H](C)c1ccc(NC(=O)c2cc3ccccc3o2)cc1`, for which the cytotoxicity call is “inactive”.

`C[C@H](CO)N1C[C@H](C)[C@@H](CN(C)Cc2ccc(C(F)(F)F)cc2)Oc2ccc(NC(=O)Nc3ccccc3)cc2CC1=O`: the cytotoxicity call was “inactive”.

Consider `C[C@@H]1CN([C@@H](C)CO)C(=O)c2cc(NC(=O)NC3CCCCC3)ccc2O[C@@H](C)CCCCO[C@H]1CN(C)C(=O)Nc1ccc2c(c1)OCO2`, for which the cytotoxicity call is “active”.

As for `C[C@H](CO)N1C[C@H](C)[C@H](CN(C)Cc2ccc(-c3ccccc3)cc2)Oc2ccc(NC(=O)c3ccncc3)cc2CC1=O`, the cytotoxicity call is “inactive”.

For `C[C@@H]1CCCCO[C@H](CN(C)Cc2ccc(Cl)c(Cl)c2)[C@@H](C)CN([C@H](C)CO)C(=O)c2cc(NC(=O)c3ccccc3)ccc2O1`, the cytotoxicity call is “inactive”.

Turning to `C[C@@H]1CN([C@@H](C)CO)C(=O)Cc2cc(NC(=O)Cc3ccccc3)ccc2O[C@@H]1CN(C)Cc1ccc(C(F)(F)F)cc1`, the cytotoxicity call is “active”.

For `Cc1cccc2ccccc12`, the cytotoxicity call was “inactive”.

Turning to `COCC(=O)N1C[C@@H](C(=O)N2CCCO2)C[C@@H]2OCC[C@@H]21`, the cytotoxicity call was “inactive”.

Consider `Cc1noc(C)c1NC(=O)Nc1ccc2c(c1)C(=O)N([C@@H](C)CO)C[C@H](C)[C@@H](CN(C)S(=O)(=O)c1ccc(Cl)cc1)OCCCC[C@@H](C)O2`, for which the cytotoxicity call was “inactive”.

Turning to `C[C@H]1CN([C@@H](C)CO)C(=O)c2cccc(NC(=O)NC3CCCCC3)c2O[C@@H]1CN(C)Cc1ccc(-c2ccccc2)cc1`, the cytotoxicity call is “inactive”.

On to `COc1ccc(NC(=O)Nc2cccc3c2O[C@H](CN(C)Cc2ccc(Oc4ccccc4)cc2)[C@H](C)CN([C@H](C)CO)C3=O)cc1`, for which the cytotoxicity call was “inactive”.

For the compound `NC(=O)c1nc2c(s1)CCNCC2`, the cytotoxicity call is “inactive”.

As for `C[C@H](CO)N1C[C@H](C)[C@H](CN(C)S(=O)(=O)c2cn(C)cn2)Oc2ncc(C3=CCCC3)cc2C1=O`, the cytotoxicity call was “inactive”.

Consider `C[C@@H]1CN([C@H](C)CO)C(=O)c2cccc(NS(=O)(=O)c3ccccc3)c2O[C@@H]1CN(C)Cc1ccc(Cl)c(Cl)c1`, for which the cytotoxicity call was “inactive”.
